Shown are actives, neighbours in structure and some others; about 1.3% of the full set was active somewhere.
Keap1-Nrf2 PPI = disrupts human Keap1 binding to Nrf2 peptide | 340,000 compounds, 0.15% hits | AID 504523 | Keap1 Kelch-Nrf2 peptide fluorescence polarization, 1536-well | inhibition, % at 9.4 µM; in the data active = inhibition above about 12%;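 also: human Keap1 Kelch domain with fluorescein labeled Nrf2 9mer peptide probe; higher means more block of Keap1 binding to Nrf2 peptide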
Target sequence (Q14145 whole entry, looked up, the tested form may be a part): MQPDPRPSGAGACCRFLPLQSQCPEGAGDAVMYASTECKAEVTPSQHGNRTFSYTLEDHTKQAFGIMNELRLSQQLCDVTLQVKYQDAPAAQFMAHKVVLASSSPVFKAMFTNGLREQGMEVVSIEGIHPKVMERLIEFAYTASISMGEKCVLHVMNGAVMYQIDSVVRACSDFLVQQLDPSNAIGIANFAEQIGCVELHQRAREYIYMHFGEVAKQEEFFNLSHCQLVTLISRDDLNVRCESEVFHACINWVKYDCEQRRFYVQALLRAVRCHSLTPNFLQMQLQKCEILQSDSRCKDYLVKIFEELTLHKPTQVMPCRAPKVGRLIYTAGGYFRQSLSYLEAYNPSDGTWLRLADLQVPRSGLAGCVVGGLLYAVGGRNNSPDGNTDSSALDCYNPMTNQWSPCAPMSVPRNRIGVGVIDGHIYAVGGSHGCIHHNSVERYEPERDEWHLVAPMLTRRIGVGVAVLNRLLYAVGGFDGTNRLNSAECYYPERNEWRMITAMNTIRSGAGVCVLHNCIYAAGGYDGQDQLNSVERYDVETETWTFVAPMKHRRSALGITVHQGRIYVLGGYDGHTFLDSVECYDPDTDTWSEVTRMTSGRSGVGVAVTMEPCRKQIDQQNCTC
LANA DNA inh = inhibitors of KSHV LANA C-terminal domain DNA binding; inhibition, % at 9 µM; MBP-C-LANA/FAM-LBS DNA binding, fluorescence polarization; AID 504423; 340,000 compounds, 0.078% hits;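 active = highest replicate inhibition at or above 60% at 9 µM, even if other replicates fall short; inactive = all replicates below 60% inhibition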
RTF Ca sens act = cardiac RTF calcium sensitization. P19429+P45379. IANBD-labeled TnC RTF fluorescence at EC20 calcium; 0% EC20 calcium, 100% full calcium. activation, % at 7.2 µM. 340,000 compounds, 0.24% hits;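 active = activation above the mean over all tested compounds plus 3 SD, cut at about 30% in these data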;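 also: rise in fluorescence read as greater calcium sensitivity of cardiac thin filaments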
CRFR2-BP antag = antagonists of CRF-binding protein/CRF-R2 receptor complex; HEK293 CRF-R2/CRF-BP, CRF-induced calcium fluorescence; inhibition, % at 11.8 µM; 350,000 compounds, 0.59% hits; AID 588475;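 active = inhibition of the ligand-induced calcium signal above about 50% at the single tested concentration, limit read from the data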
Cardiac RTF inh = cardiac RTF calcium desensitization | P19429+P45379 | IANBD-labeled cardiac RTF, Ca2+ fluorescence | inhibition, % at 7.15 µM | 340,000 compounds, 0.12% hits;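 active = inhibition above the mean inhibition of all tested compounds plus 3 SD, cut at about 17% in these data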;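 also: assay run at fixed EC70 calcium of 1.6 mM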
CRFBP-R2 agonist = agonists of human CRF-binding protein/CRF-R2 receptor complex. HEK293 CRF-R2/CRF-BP, calcium dye fluorescence (FLIPR); percent of saturating CRF peptide response. activation, % at 13.2 µM. 350,000 compounds, 0.46% hits;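 active = activation of at least 50%, plus an integration ratio under a set limit after plate pattern correction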
A number is an active result; - = inactive; . = no result shown.

SMILES | Keap1-Nrf2 PPI | LANA DNA inh | RTF Ca sens act | CRFR2-BP antag | Cardiac RTF inh | CRFBP-R2 agonist
CC(C)(C)c1cc(C(=O)O)nn1-c1ccccc1 | - | - | - | 68 | - | -
COC(=O)COc1ccc(Oc2nc(SC)nc(N(C)C)n2)nn1 | - | - | - | - | - | 55
NC(=O)CSc1nnnn1-c1ccc2c(c1)OCCO2 | - | - | - | 81 | - | -
CC(C)[C@H](NC(=O)c1ccccc1Cl)C(=O)OCc1cc([N+](=O)[O-])cc2c1OCOC2 | - | - | - | - | - | -
CCOC(=O)/C(C#N)=C(C)/C=C1\Sc2ccccc2N1CC | - | - | 168.6 | - | - | 121.7
O=C(CC(NC(=O)OCc1ccccc1)C(=O)O)OCc1ccccc1 (centres undefined) | - | - | - | - | - | -
CCCC1CC(C#N)N(N(C)C)C1=C(C#N)C#N (centres undefined) | - | - | - | 52 | - | -
COc1ccccc1N1CCN(C(=O)C(=O)c2cn(CC(=O)N3CCCC3)c3ccccc23)CC1 | - | - | - | 62 | - | -
CCOC(=O)C1CCN(c2nc3cc(OC)ccc3cc2C#N)CC1 | - | - | - | 57 | - | -
CCOC(=O)c1cnc2c(OC)cccc2c1N1CC(C)CC(C)C1 (centres undefined) | - | - | - | - | - | -
CCOC(=O)Cc1csc(NC(=S)NC(=O)c2ccc([N+](=O)[O-])cc2)n1 | - | - | - | 57 | - | -
CS(=O)(=O)c1ccccc1C(=O)Nc1ccccc1Cc1ccccc1 | - | - | - | - | - | -
O=C1CCC(=O)c2ccc3c4c(ccc1c24)CC3 | - | - | - | - | - | -
CC(=O)c1cccc(Nc2cc(C)nc3c(C)cccc23)c1 | - | - | - | 109 | - | -
CCC(=O)N=c1sc2c(OC)ccc(OC)c2n1C | - | - | - | - | - | -
O=[N+]([O-])c1c(Nc2ccccn2)cc(Cl)c2nonc12 | - | - | 33 | - | - | -
NC(=O)COC(=O)c1cccc(S(=O)(=O)N2CCCCC2)c1 | - | - | - | 85.6 | - | -
COc1ccc(Nc2nc(N)nc(CSc3nncn3C)n2)cc1 | - | - | - | - | - | -
CCOC(=O)Cn1nc(C)n(-c2cccc(Cl)c2)c1=O | - | - | - | - | - | -
CCN(C(=O)c1sc(N)c(C#N)c1C)C1CCCCC1 | - | - | - | - | - | -
O=C(/C=C/c1ccco1)OCc1nnc(-c2ccc(Cl)cc2)o1 | - | - | - | 86.7 | - | -
COC(=O)C1CCN(c2cnccn2)CC1 | - | - | - | - | - | -
CSc1nc(Oc2ccc(=O)[nH]n2)nc(N(C)C)n1 | - | - | - | - | - | -
COc1ccc(C2SCC(=O)N2c2ccc(OC)cc2)cc1 (centres undefined) | - | - | - | - | - | -
COc1ccc(Oc2ccc(C(F)(F)F)cc2NC(=O)c2ccc(OC)cc2)cc1 | - | - | - | 52 | - | -
SMILES | Keap1-Nrf2 PPI | LANA DNA inh | RTF Ca sens act | CRFR2-BP antag | Cardiac RTF inh | CRFBP-R2 agonist
O=C(CSCC(=O)N1CCCCC1)Nc1nc(-c2ccc(Cl)s2)cs1 | - | - | - | - | - | -
CC(C)N(CCn1c(=S)[nH]c2ccccc2c1=O)C(C)C | - | - | - | - | - | 50.3
O=S(=O)(c1ccc(Cl)cc1)N1CCN=C1SCc1ccc(Cl)c(Cl)c1 | - | - | - | - | - | -
Cc1ccc(S(=O)(=O)N2CCCCC2)cc1NC(=O)CSc1ncn[nH]1 | - | - | - | - | - | -
COc1ccc(C(=O)Nc2nnc(-c3ccccc3)o2)cc1OC | - | - | - | - | - | -
Cn1cc(C2=C(c3ccc(Cl)cc3Cl)C(=O)NC2=O)c2ccccc21 | - | - | 47 | - | - | 144
O=C(Nc1ccccc1Cc1ccccc1)c1ccccc1NS(=O)(=O)c1ccc(Cl)s1 | - | - | - | 105 | - | -
Cc1cc(C)c(NC(=O)c2ccc(CNS(=O)(=O)c3cc(C(F)(F)F)ccc3Cl)cc2)c(C)c1 | - | - | - | 59 | - | -
CCC(=O)Nc1ccc(NC(=O)c2oc3ccccc3c2C)cc1 | - | - | - | 98 | - | -
Nc1nc2n(n1)C(c1ccccc1)CC(c1ccc(F)cc1)N2 (centres undefined) | - | - | - | - | - | -
CSc1nc(-c2ccc(N(C)C)cc2)c(C#N)c(=O)n1C | - | - | - | - | - | 62
CCN1C(=O)C(=O)N(Cc2ccc(OC)c(F)c2)C1=O | - | - | - | 84 | - | -
COC(=O)CN1C(=O)N(c2ccccc2)C(N(O)C(=O)Nc2ccccc2)C1(C)C (centres undefined) | - | - | - | - | - | -
Fc1ccc(Br)cc1C1C=C(c2ccc(Br)s2)Nc2ncnn21 (centres undefined) | - | - | 72.9 | - | - | -
O=C(O)c1ccc2nc(-c3ccccc3)c(-c3ccccc3)nc2c1 | - | - | - | - | - | -
Cc1ccc(/C=C/c2ccc(N(C)C)cc2)[n+](C)c1 | - | - | 39 | - | - | -
CN(/N=C/c1ccc(N(C)C)cc1)C1=NS(=O)(=O)c2ccccc21 | - | - | 61 | - | - | -
CC(=O)Nc1ccc(NC(=O)c2nc(S(=O)(=O)Cc3ccccc3)ncc2Cl)cc1 | - | - | - | - | - | -
COc1ccc(NC(=O)CSc2ccc3c4c(cccc24)C(=O)c2ccccc2-3)cc1 | - | - | - | - | - | 104
Nc1nc(F)nc2c1ncn2[C@@H]1O[C@H](CO)[C@@H](O)[C@@H]1O | - | - | - | 50 | - | -
CCO[C@H]1OC(C(=O)N2CCN(Cc3ccccc3)CC2)=C[C@@H](c2ccccc2)[C@@H]1CCCO | - | - | - | - | - | -
CCN(CC)C(=O)CSc1nc2ccccc2c(=O)n1-c1cccc(OC)c1 | - | - | - | - | - | -
C[C@@H]1CC=C[C@@H]2[C@H]1C(=O)N(Cc1ccccc1)[C@H]2c1cccc(Br)c1 | - | - | - | 72 | - | -
COc1ccc(OC)c2sc(N(CCN(C)C)C(=O)c3ccc4ccccc4c3)nc12 | - | - | - | - | - | -
Cn1c(=O)c(C(=O)NNC(=O)c2ccccc2F)c(O)c2ccccc21 | - | - | - | - | - | 51
N#Cc1nc(COc2ccc(Br)cc2)oc1N1CCCCCC1 | - | - | - | - | - | -
O=C(O)c1cccc(N/N=C/c2cc(Br)cc(Br)c2O)c1 | - | - | - | 64 | - | -

Bioassay records from PubChem BioAssay.
